According to PubChem BioAssay (NCI):
Compounds without any hit were thinned out: in the full panel of roughly 79,000, 15% have a hit. Active and inactive are the calls of the source. No stated cut-off is given here; in the data, active means growth inhibition above about 70%; inactive means the rest.

What was measured:
[1] = NCI Yeast Anticancer Drug Screen. Data for the rad52 strain (AID 147);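 further: 0% = growth of vehicle-treated control cultures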; conditions: S. cerevisiae rad52 mutant growth inhibition, active compounds read high
Method in brief: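 Yeast strain carrying a DNA damage repair alteration was exposed to test compounds. Growth inhibition was measured relative to vehicle-treated controls.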

[2] = NCI Yeast Anticancer Drug Screen. Data for the wt1 strain (AID 149);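 further: 0% = growth of vehicle-treated wt1 cultures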; conditions: S. cerevisiae wt1 strain (SPY 50644) growth inhibition, active compounds read high
Method in brief: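 wt1 strain grown with compound or vehicle; inhibition taken from the growth difference.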

[3] = NCI Yeast Anticancer Drug Screen. Data for the rad50EPP+ strain (AID 151);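 further: 0% = growth of vehicle-treated control cultures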; conditions: S. cerevisiae rad50 mutant strain, active compounds read high
Method in brief: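 Yeast strain carrying rad50 alteration (rad50EPP+) exposed to compounds; growth inhibition measured relative to vehicle-treated controls.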

[4] = NCI Yeast Anticancer Drug Screen. Data for the mgt1 strain (AID 153); conditions: S. cerevisiae mgt1 mutant growth inhibition, active compounds read high
Method in brief: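 Yeast mgt1 strain (DNA repair/cell-cycle alteration panel) exposed to compounds; growth inhibition measured relative to vehicle-treated controls.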

[5] = NCI Yeast Anticancer Drug Screen. Data for the rad50 strain (AID 155);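 further: 0% = growth of vehicle-only cultures of the same strain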; conditions: S. cerevisiae rad50 strain growth inhibition, active compounds read high
Method in brief: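 DNA repair mutant yeast, compound exposure, growth read-out; inhibition is taken relative to vehicle.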

[6] = NCI Yeast Anticancer Drug Screen. Data for the mec2-1 strain (AID 157); conditions: S. cerevisiae mec2-1 strain, active compounds read high
Method in brief: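 mec2-1 yeast strain, carrying an alteration in DNA damage repair or cell cycle control, was exposed to compounds; growth inhibition was measured relative to vehicle-treated controls.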

[7] = NCI Yeast Anticancer Drug Screen. Data for the rad14 strain (AID 159);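 further: 0% = growth of vehicle-treated control cultures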; conditions: S. cerevisiae rad14 strain growth inhibition, active compounds read high
Method in brief: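 DNA repair-defective yeast, compound-exposed; % growth inhibition derived by comparison with vehicle-treated controls.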

[8] = NCI Yeast Anticancer Drug Screen. Data for the sgs1 mgt1 strain (AID 161);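 further: 0% = growth of cultures given vehicle only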; conditions: S. cerevisiae sgs1 mgt1 strain, active compounds read high
Method in brief: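 Yeast cells carrying a defined DNA-repair defect were exposed to test compounds. Growth inhibition was measured relative to vehicle-treated controls.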

[9] = NCI Yeast Anticancer Drug Screen. Data for the CLN2oe strain (AID 163);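 further: 0% = growth of vehicle-only control cultures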; conditions: S. cerevisiae CLN2oe strain, active compounds read high
Method in brief: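 Yeast cells carrying a defined cell-cycle control alteration were exposed to test compounds. Growth inhibition was scored against vehicle-treated control cultures.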

[10] = NCI Yeast Anticancer Drug Screen. Data for the cln2 rad14 strain (AID 165);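 further: 0% = growth equal to vehicle treated cultures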; conditions: S. cerevisiae cln2 rad14 strain, active compounds read high
Method in brief: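 Yeast carrying cln2 and rad14 alterations (cell cycle control and DNA damage repair) were exposed to compounds. Growth inhibition was measured against vehicle-treated controls.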

[11] = NCI Yeast Anticancer Drug Screen. Data for the bub3 strain (AID 167); conditions: S. cerevisiae bub3 mutant strain, active compounds read high
Method in brief: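 In this screen, a yeast mutant lacking normal mitotic checkpoint function is challenged with compound. Relative growth versus vehicle gives the inhibition value.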

[12] = NCI Yeast Anticancer Drug Screen. Data for the sgs1 strain (AID 173);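 further: 0% = growth of vehicle-only control cultures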; conditions: S. cerevisiae sgs1 mutant, active compounds read high
Method in brief: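 Yeast mutant strains carrying defined defects in DNA damage repair or cell cycle control were exposed to test compounds. Growth inhibition was scored against vehicle-treated controls.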

[13] = NCI Yeast Anticancer Drug Screen. Data for the mlh1 rad18 strain (AID 175); conditions: S. cerevisiae mlh1 rad18 strain growth inhibition, active compounds read high
Method in brief: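 Growth inhibition of the yeast strain was measured after compound exposure and expressed relative to vehicle-treated controls. The strain carries defined defects in DNA damage repair.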

[14] = NCI Yeast Anticancer Drug Screen. Data for the rad18 strain (AID 177); conditions: S. cerevisiae rad18 mutant growth inhibition, active compounds read high
Method in brief: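 Yeast carrying a defined DNA damage repair alteration were exposed to compounds. Growth inhibition was expressed relative to vehicle-treated controls.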

[15] = NCI Yeast Anticancer Drug Screen. Data for the wt2 strain (AID 169);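 further: 0% = growth of vehicle-treated yeast cultures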; conditions: S. cerevisiae wt2 strain growth inhibition, active compounds read high
Method in brief: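 Yeast cells were exposed to test compounds, and growth inhibition was measured relative to vehicle-treated controls.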

[16] = NCI Yeast Anticancer Drug Screen. Data for the mlh1 strain (AID 171);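 further: 0% = growth of vehicle-treated control cultures of the same strain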; conditions: S. cerevisiae mlh1 strain growth inhibition, active compounds read high
Method in brief: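 Yeast carrying a defined genetic alteration in DNA damage repair or cell cycle control were exposed to test compounds. Growth inhibition was measured relative to vehicle-treated controls.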

[17] = at 5.0 µM (retest, dose inferred, filed as 0.5)
[18] = at 50.0 µM (retest, dose inferred, filed as 5.0)

Measured: growth inhibition

Nc1nc(N)c2nc(CNc3ccc(C(=O)NC(CCC(=O)O)C(=O)O)cc3F)cnc2n1 (stereo unspecified)
active: [1]; at 33.0 µM 82% | [1]; at 100.0 µM 89% | [2]; at 100.0 µM 78% | [5]; [18] 86% | [5]; at 100.0 µM 74% | [6]; at 11.0 µM 81% | [6]; at 33.0 µM 93% | [6]; [18] 97% | [6]; at 50.0 µM 86.7% | [6]; at 100.0 µM 94% | [7]; at 100.0 µM 82% | [11]; [18] 82% | [11]; at 100.0 µM 73% | [14]; at 33.0 µM 72% | [14]; at 100.0 µM 80%
inactive: [1]; at 1.2 µM 28% | [1]; at 3.7 µM 42% | [1]; at 11.0 µM 62% | [2]; at 1.2 µM 13% | [2]; at 3.7 µM 12% | [2]; at 11.0 µM 17% | [2]; at 33.0 µM 50% | [3]; at 1.2 µM 23% | [3]; at 3.7 µM 13% | [3]; at 11.0 µM 13% | [3]; at 33.0 µM 15% | [3]; at 100.0 µM 39% | [4]; at 1.2 µM 19% | [4]; at 3.7 µM 16% | [4]; at 11.0 µM 15% | [4]; at 33.0 µM 36% | [4]; at 100.0 µM 63% | [5]; at 1.2 µM 7% | [5]; at 3.7 µM 18% | [5]; [17] 13% | [5]; at 11.0 µM 30% | [5]; at 33.0 µM 55% | [5]; at 50.0 µM 43% | [6]; at 1.2 µM 19% | [6]; at 3.7 µM 26% | [6]; [17] 26% | [7]; at 1.2 µM 0% | [7]; at 3.7 µM -19% | [7]; at 11.0 µM 0% | [7]; at 33.0 µM 54% | [8]; [17] -4% | [8]; [18] 56% | [8]; at 50.0 µM 39.5% | [9]; at 1.2 µM -8% | [9]; at 3.7 µM 13% | [9]; at 11.0 µM 18% | [9]; at 33.0 µM 17% | [9]; at 100.0 µM 46% | [10]; [17] 14% | [10]; [18] -2% | [10]; at 50.0 µM -5.05% | [11]; at 1.2 µM 6% | [11]; at 3.7 µM 6% | [11]; [17] 2% | [11]; at 11.0 µM 6% | [11]; at 33.0 µM 35% | [11]; at 50.0 µM 29.2% | [12]; at 1.2 µM 24% | [12]; at 3.7 µM 14% | [12]; at 11.0 µM 15% | [12]; at 33.0 µM 41% | [12]; at 100.0 µM 67% | [13]; [17] 18% | [13]; [18] 67% | [13]; at 50.0 µM -2.7% | [14]; at 1.2 µM 20% | [14]; at 3.7 µM 19% | [14]; at 11.0 µM 35%

Cc1nc(-c2cc3cc([N+](=O)[O-])ccc3oc2=O)cs1
active: [1]; at 100.0 µM 97% | [2]; at 100.0 µM 92% | [3]; at 33.0 µM 81% | [3]; at 100.0 µM 99% | [4]; at 100.0 µM 89% | [5]; [18] 84% | [5]; at 50.0 µM 89.9% | [5]; at 100.0 µM 94% | [6]; [18] 100% | [6]; at 50.0 µM 94.2% | [6]; at 100.0 µM 94% | [7]; at 100.0 µM 96% | [8]; at 50.0 µM 89.3% | [11]; at 50.0 µM 89.4% | [11]; at 100.0 µM 92% | [15]; at 100.0 µM 99% | [16]; at 100.0 µM 98% | [12]; at 100.0 µM 99% | [13]; [18] 91% | [14]; at 100.0 µM 94%
inactive: [1]; at 1.2 µM 13% | [1]; at 3.7 µM 39% | [1]; at 11.0 µM 47% | [1]; at 33.0 µM 65% | [2]; at 1.2 µM -5% | [2]; at 3.7 µM 5% | [2]; at 11.0 µM 11% | [2]; at 33.0 µM 25% | [3]; at 1.2 µM -7% | [3]; at 3.7 µM 26% | [3]; at 11.0 µM 57% | [4]; at 1.2 µM -1% | [4]; at 3.7 µM 6% | [4]; at 11.0 µM 5% | [4]; at 33.0 µM 25% | [5]; at 1.2 µM 20% | [5]; at 3.7 µM 17% | [5]; [17] 17% | [5]; at 11.0 µM 23% | [5]; at 33.0 µM 42% | [6]; at 1.2 µM -15% | [6]; at 3.7 µM -3% | [6]; [17] 18% | [6]; at 11.0 µM 3% | [6]; at 33.0 µM 16% | [7]; at 1.2 µM -1% | [7]; at 3.7 µM 6% | [7]; at 11.0 µM 13% | [7]; at 33.0 µM 25% | [8]; [17] 13% | [8]; [18] 46% | [10]; [17] 2% | [10]; [18] 13% | [10]; at 50.0 µM 59.4% | [11]; at 1.2 µM -15% | [11]; at 3.7 µM -2% | [11]; [17] -15% | [11]; at 11.0 µM -1% | [11]; at 33.0 µM 3% | [11]; [18] 60% | [15]; at 1.2 µM -42% | [15]; at 3.7 µM -24% | [15]; at 11.0 µM -11% | [15]; at 33.0 µM 28% | [16]; at 1.2 µM -2% | [16]; at 3.7 µM -12% | [16]; at 11.0 µM 10% | [16]; at 33.0 µM 34% | [12]; at 1.2 µM 5% | [12]; at 3.7 µM 31% | [12]; at 11.0 µM 42% | [12]; at 33.0 µM 62% | [13]; [17] 16% | [13]; at 50.0 µM 14.9% | [14]; at 1.2 µM 1% | [14]; at 3.7 µM 2% | [14]; at 11.0 µM 7% | [14]; at 33.0 µM 34%

Cc1cc2cc3cc(C)c(N)cc3nc2cc1N
inactive: [1]; at 1.2 µM -6% | [1]; at 3.7 µM -1% | [1]; at 11.0 µM -7% | [2]; at 1.2 µM -18% | [2]; at 3.7 µM -8% | [2]; at 11.0 µM -6% | [2]; at 33.0 µM 56% | [3]; at 1.2 µM -10% | [3]; at 3.7 µM 20% | [3]; at 11.0 µM 37% | [4]; at 1.2 µM -61% | [4]; at 3.7 µM -60% | [4]; at 11.0 µM -28% | [4]; at 33.0 µM 68% | [5]; at 1.2 µM -9% | [5]; at 3.7 µM -18% | [5]; at 11.0 µM 27% | [6]; at 1.2 µM -18% | [6]; at 3.7 µM -5%
active: [1]; at 33.0 µM 77% | [1]; at 100.0 µM 96% | [2]; at 100.0 µM 89% | [3]; at 33.0 µM 71% | [3]; at 100.0 µM 84% | [4]; at 100.0 µM 94% | [5]; [17] 94% | [5]; at 33.0 µM 86% | [5]; [18] 99% | [5]; at 50.0 µM 81.8% | [5]; at 100.0 µM 96%
